Reference: PubChem BioAssay (NCATS)
“And” between values parts separate entries of the source, which are not always exact repeats. Identical values can stand only once. Results filed as inconclusive are left out. Entries that show only a call come without a potency. Unmarked numbers belong to inactive results. The source made the active and inactive calls. Calls come from the whole dose curve; as a rule, active = well fitted curve in the direction sought with a large enough effect; inconclusive = small, poorly fitted or top-dose-only effect, or another doubt; inactive = no such curve, though single readings can be large; an effect the other way counts as inactive or inconclusive.

Legend:
[1] = target: Cytochrome P450 3A7 (Homo sapiens) (UniProt P24462); experiment: Cytochrome P450 family 3 subfamily A member 7 (CYP3A7) small molecule antagonists: luciferase biochemical qHTS assay (AID 1963596); settings: P450-Glo CYP3A7 enzyme luminescence, 1 h; series mostly up to 57.4 µM; note: nearly all actives have a fitted effect of over 40% in size
Sequence of Cytochrome P450 3A7 (Homo sapiens) (P24462 whole entry, looked up): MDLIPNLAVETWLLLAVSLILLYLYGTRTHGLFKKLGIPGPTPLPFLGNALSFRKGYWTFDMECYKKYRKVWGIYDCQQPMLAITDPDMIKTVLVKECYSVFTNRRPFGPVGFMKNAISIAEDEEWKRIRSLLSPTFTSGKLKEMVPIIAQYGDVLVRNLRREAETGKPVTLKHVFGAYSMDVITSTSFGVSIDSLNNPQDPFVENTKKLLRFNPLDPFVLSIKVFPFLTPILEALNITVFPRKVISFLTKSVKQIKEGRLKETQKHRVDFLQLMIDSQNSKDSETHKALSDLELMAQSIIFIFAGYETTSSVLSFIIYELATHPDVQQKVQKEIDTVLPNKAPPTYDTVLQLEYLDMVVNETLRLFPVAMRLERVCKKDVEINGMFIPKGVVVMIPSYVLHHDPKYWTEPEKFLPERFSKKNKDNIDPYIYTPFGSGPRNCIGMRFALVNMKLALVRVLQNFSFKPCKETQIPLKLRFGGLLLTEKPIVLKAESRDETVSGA
Outline: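 Enzyme-substrate mix + cpd (DMSO), 10 min RT; + NADPH regen system, 1 h RT; + luciferin detection reagent, 20 min RT; luminescence read. Proluciferin substrate, P450-Glo format, 1536-well qHTS.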

[2] = Viability qHTS for spleen associated tyrosine kinase inhibitor (SYKi) naive MV4-11 cells (AID 1963823); settings: MV4-11 AML viability, CellTiter-Glo luminescence, 72 h; series mostly up to 45 µM; note: nearly all actives have a fitted effect of over 40% in size; note: potency is the fitted concentration of half-maximal effect
Outline: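 Luminescence from CellTiter-Glo, developed 10 min at room temperature, gave viability of MV4-11 cells never exposed to SYK inhibitor. Cells (500/well) had been incubated with compounds for 72 hr under standard culture conditions.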

[3] = Viability qHTS for spleen associated tyrosine kinase inhibitor (SYKi) drug resistant MV4-11 cells (AID 1963824); settings: SYKi-resistant MV4-11 viability, CellTiter-Glo, 72 h; series mostly up to 45 µM; note: nearly all actives have a fitted effect of over 35% in size; note: potency is the fitted concentration of half-maximal effect
Outline: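 CellTiter-Glo luminescence, read 10 min after reagent addition, reports viability after a 72 hr compound exposure. Cells are an MV4-11 line made resistant to SYK inhibition, seeded at 500 per well onto compound-containing plates.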

[4] = Cellular viability qHTS for adrenocortical cancer (ACC) cell line SW-13 (AID 1963989); settings: SW-13 ACC cells viability, CellTiter-Glo, 48 h; activity (max response): hits give low values; note: nearly all actives have a fitted effect of over 65% in size; note: potency is the fitted concentration of half-maximal effect;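 for activity (max response): cells grown in serum-free medium with ITS supplement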
Outline: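 48 h treatment, SW-13 in ITS/DMEM serum-free; doses up to 46 uM; readout CellTiter-Glo luminescence; curve fit four-parameter logistic.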

[5] = Cellular viability qHTS for adrenocortical cancer (ACC) cell line NCI-H295R (AID 1963990); settings: CellTiter-Glo ATP luminescence, 48 h; series mostly up to 46.1 µM; note: nearly all actives have a fitted effect of over 60% in size; note: potency is the fitted concentration of half-maximal effect
Outline: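 Compound titrations (up to 46 uM final) are applied to NCI-H295R cultures for 48 h at 37C. Viable cell number is estimated by CellTiter-Glo signal, normalised to DMSO and doxorubicin controls.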

Compound | Potency [1] | Potency [2] | Potency [3] | activity (max response) [4] | Potency [5] | activity change, negative = inhibition [1] | viability (% of control) [2] | viability, % of control [3] | activity change, negative = viability loss [5] | Potency [4]
NCCc1ccn[nH]1 | inactive | inactive | inactive | 3.59% | inactive |  |  |  |  | 
CC(=O)NCCCS(=O)(=O)O | inactive | inactive | inactive | 5.88% | inactive |  |  |  |  | 
O=C(/C=C/c1ccccc1)OCc1ccccc1 | inactive | inactive | inactive | 5.62% | inactive |  |  |  |  | 
O=C(O)c1ccccc1OP(=O)(O)O | inactive | inactive | inactive | 16.4% | inactive |  |  |  |  | 
NC(N)=NCCC[C@H](N)C(=O)O |  |  |  | -3.82% |  | 2.52% [at 4.83 µM] | 90.4% [at 4.97 µM] | 98.3% [at 4.97 µM] | -23.9% [at 3.81 µM] | 
CCOC(=O)c1cccnc1 | inactive | inactive | inactive | 14.3% | inactive |  |  |  |  | 
NC(Cc1ccc(Cl)cc1)C(=O)O (stereo not given) |  |  |  | -3.09% |  | -2.28% [at 0.91 µM] | 87.6% [at 0.588 µM] | 93.1% [at 0.588 µM] | -11% [at 0.587 µM] | 
CC1(c2ccccc2)OC(C(=O)O)=CC1=O (stereo not given) | inactive | inactive | inactive | -17.9% | inactive |  |  |  |  | 
OCCN1C[C@H](O)[C@@H](O)[C@H](O)[C@H]1CO | inactive | inactive | inactive | 9.26% and -11.1% | inactive |  |  |  |  | 
Cc1cc2c(cc1CC(=O)c1sccc1S(=O)(=O)Nc1onc(C)c1Cl)OCO2 | inactive | inactive | inactive | 2.25% and -17.1% | inactive |  |  |  |  | 
O=C(NCN1CCOCC1)c1cnccn1 | inactive | inactive | inactive | -5.4% | inactive |  |  |  |  | 
N#CCC(=O)NN | inactive | inactive | inactive | 8.55% | inactive |  |  |  |  | 
COc1cc2[nH]c(=O)[nH]c(=O)c2cc1OC | inactive | inactive | inactive | 11.4% | inactive |  |  |  |  | 
COC(=O)Nc1nc2ccc(C(=O)C3CC3)cc2[nH]1 | inactive | 1.06 µM (active) | 0.75 µM (active) |  | 0.461 µM (active) |  |  |  |  | 0.731 µM (active)
O=C(Nc1ccc(Cl)cc1)Nc1ccc(Cl)c(Cl)c1 | inactive | 9.44 µM (active) | 9.44 µM (active) |  | 4.11 µM (active) |  |  |  |  | 2.59 µM (active)
C[C@H]1[C@H](NC(=O)/C(=N/OC(C)(C)C(=O)O)c2csc(N)n2)C(=O)N1S(=O)(=O)O (stereo in doubt) | inactive | inactive | inactive | 8.46% | inactive |  |  |  |  | 
CC(C)NC(=O)c1ccc(C=O)cc1 | inactive | inactive | inactive | 10.9% | inactive |  |  |  |  | 
CCN(CC)CCNC(=O)c1ccc(N)cc1 | inactive | inactive | inactive | 13% | inactive |  |  |  |  | 
CCCCOC(=O)CCCCCCCCC(=O)OCCCC | inactive | inactive | inactive | 11.1% | inactive |  |  |  |  | 
CC(C)(C)NCC(O)COc1cccc2c1CCC(=O)N2 (stereo not given) | inactive | inactive | inactive | 3.97% | inactive |  |  |  |  | 
CC1=NS(=O)(=O)c2cc(Cl)ccc2N1 | inactive | inactive | inactive | 8.23% | inactive |  |  |  |  | 

Compound | Potency [1] | Potency [2] | Potency [3] | activity (max response) [4] | Potency [5] | activity change, negative = inhibition [1] | viability (% of control) [2] | viability, % of control [3] | activity change, negative = viability loss [5] | Potency [4]
NC(=O)NC1NC(=O)NC1=O (stereo not given) | inactive | inactive | inactive | 10.7% | inactive |  |  |  |  | 
O=C(O)Cc1csc(-c2ccc(Cl)cc2)n1 | inactive | inactive | inactive | -3.04% | inactive |  |  |  |  | 
C[N+]1(C)CCCC(OC(=O)C(O)(c2ccccc2)c2ccccc2)C1 (stereo not given) | inactive | inactive | inactive | -0.325% | inactive |  |  |  |  | 
C[C@H]1O[C@@H](n2cc(F)c(=O)[nH]c2=O)[C@H](O)[C@@H]1O | inactive | 3.76 µM (active) and 2.35 µM (active) | 2.11 µM (active) and 1.05 µM (active) | -3.76% and -5.78% | inactive |  |  |  |  | 
O=C1C(=O)c2ccccc2C(O)=C1C1CCC(c2ccc(Cl)cc2)CC1 (stereo not given) | inactive | inactive | inactive | 9.49% | inactive |  |  |  |  | 
Cc1[nH]c(C)c(Cl)c(=O)c1Cl | inactive | inactive | inactive | 4.22% | inactive |  |  |  |  | 
O=C(O)Cn1cnnn1 | inactive | inactive | inactive | 12.6% | inactive |  |  |  |  | 
CC1(C)[C@@H](OC(=O)CCC(=O)O)CC[C@]2(C)[C@H]3C(=O)C=C4[C@@H]5C[C@@](C)(C(=O)O)CC[C@]5(C)CC[C@@]4(C)[C@]3(C)CC[C@@H]12 | inactive | inactive | inactive | 2.49% | inactive |  |  |  |  | 
Cc1sccc1Br | inactive | inactive | inactive | -3.04% | inactive |  |  |  |  | 
CC(=O)N[C@@H](CCC(=O)O)C(=O)O | inactive | inactive | inactive | 10.8% | inactive |  |  |  |  | 
OCC(CO)N[C@H]1C[C@](O)(CO)[C@@H](O)[C@H](O)[C@H]1O | inactive | inactive | inactive | 4.01% | inactive |  |  |  |  | 
CC(C)C(=O)c1c(C(C)C)nn2ccccc12 | inactive | inactive | inactive | 11.5% | inactive |  |  |  |  | 
C[C@@H](O)[C@H]1C(=O)N2C(C(=O)O)=C([C@H]3CCCO3)S[C@H]12 | inactive | inactive | inactive | 12.4% | inactive |  |  |  |  | 
O=C(O)c1cc(=O)c2ccccc2o1 | inactive | inactive | inactive | -0.886% | inactive |  |  |  |  | 
CN(C)C(=O)Oc1ccc[n+](C)c1 | inactive | inactive | inactive | 13.3% | inactive |  |  |  |  | 
CCOC(=O)C(O)c1ccccc1 (stereo not given) | inactive | inactive | inactive | 4.7% | inactive |  |  |  |  | 
CN(C)CCOC(C)(c1ccccc1)c1ccccn1 (stereo not given) | inactive | inactive | inactive | 14.2% | inactive |  |  |  |  | 
NS(=O)(=O)c1ccc(C(=O)O)cc1 | inactive | inactive | inactive | 11.4% | inactive |  |  |  |  | 
C#CCN(C)Cc1ccccc1 | inactive | inactive | inactive | 11.7% | inactive |  |  |  |  | 
CC(=O)Oc1ccc(C)cc1 | inactive | inactive | inactive | 6.29% | inactive |  |  |  |  | 
CN(C)CC[C@@H](c1ccc(Br)cc1)c1ccccn1 | inactive | inactive | inactive | 2.25% | inactive |  |  |  |  | 

Compound | Potency [1] | Potency [2] | Potency [3] | activity (max response) [4] | Potency [5] | activity change, negative = inhibition [1] | viability (% of control) [2] | viability, % of control [3] | activity change, negative = viability loss [5] | Potency [4]
CCc1cccc2c(CCO)c[nH]c12 | inactive | inactive | inactive | 12.9% | inactive |  |  |  |  | 
CNC[C@H](O)c1cccc(O)c1 | inactive | 0.531 µM (active) | inactive | 10.6% and -8.09% | inactive |  |  |  |  | 
CCCNC(=O)NS(=O)(=O)c1ccc(Cl)cc1 | inactive | inactive | inactive | -2.41% | inactive |  |  |  |  | 
COc1ccc(OC)c(C(O)CNC(=O)CN)c1 (stereo not given) | inactive | inactive | inactive | 12.3% | inactive |  |  |  |  | 
CC(C)CCCC(C)CCCC(C)CCCCC(C)CCCC(C)CCCC(C)C (stereo not given) | inactive | inactive | inactive | 6.76% | inactive |  |  |  |  | 
CN(C)c1ccc(O)c2c1C[C@H]1C[C@H]3[C@H](N(C)C)C(=O)C(C(N)=O)=C(O)[C@@]3(O)C(=O)C1=C2O | inactive | 20.9 µM (active) | 20.9 µM (active) | -4.3% and 1.01% | inactive |  |  |  |  | 
CCCCCCCCCCCCCCCCCCN(C)C | inactive | inactive | inactive | -1.14% | inactive |  |  |  |  | 
[O-][n+]1cccc(CO)c1 | inactive | inactive | inactive | 9.62% | inactive |  |  |  |  | 
CC(O)(P(=O)(O)O)P(=O)(O)O | inactive | inactive | inactive | 14.2% | inactive |  |  |  |  | 
CC(O)CCCCn1c(=O)c2c(ncn2C)n(C)c1=O (stereo not given) | inactive | inactive | inactive | 7.24% | inactive |  |  |  |  | 
CCCCCCCCCCCCCCCCCCO | inactive | inactive | inactive | -0.0263% | inactive |  |  |  |  | 
Nc1ncnc2c1C(=O)N(c1ccc(C3CCC(CC(=O)O)CC3)cc1)CCO2 (stereo not given) | inactive | inactive | inactive | 10.6% | inactive |  |  |  |  | 
CCC(C(=O)NC(=O)NC(C)=O)c1ccccc1 (stereo not given) | inactive | inactive | inactive | -1.46% | inactive |  |  |  |  | 
CCCc1c2oc(C(=O)O)cc(=O)c2cc2c(=O)cc(C(=O)O)n(CC)c12 | inactive | inactive | inactive | -2.58% | inactive |  |  |  |  | 
CCN[C@@H]1C[C@H](N)[C@@H](OC2OC(CN)=CCC2N)[C@H](O)[C@H]1O[C@H]1OC[C@](C)(O)[C@H](NC)[C@H]1O (stereo not given in full) |  |  |  | -2.24% |  | 12% [at 0.91 µM] | 111% [at 0.588 µM] | 115% [at 0.588 µM] | -3.31% [at 0.587 µM] | 
O=C1O[C@H](CO)[C@@H](O)[C@H](O)[C@H]1O | inactive | inactive | inactive | 5.91% | inactive |  |  |  |  | 
Cc1c(N)cccc1C(F)(F)F | inactive | inactive | inactive | 12.6% | inactive |  |  |  |  | 
OC[C@H]1O[C@@H](O[C@@H]2[C@@H](CO)O[C@](O)(CO)[C@H]2O)[C@H](O)[C@@H](O)[C@H]1O | inactive | inactive | inactive | 1.01% and 4.87% | inactive |  |  |  |  | 
Nc1cc(=O)[nH]c(N)n1 | inactive | inactive | inactive | -6.62% | inactive |  |  |  |  | 
Nc1ccc(C(=O)O)cc1 | inactive | inactive | inactive | 6.83% | inactive |  |  |  |  | 
CCOc1nc2cccc(C(=O)O)c2n1Cc1ccc(-c2ccccc2-c2nn[nH]n2)cc1 | inactive | inactive | inactive | 10.5% | inactive |  |  |  |  | 
